Test results taken from PubChem BioAssay AID485350 (ICCB-Longwood Screening Facility, Harvard Medical School, 2010).
Where “and” joins values, the source holds several entries; their conditions need not be identical. Identical values can stand only once. About 95 (0.1%) of roughly 84,000 compounds were called active. This excerpt belongs to a sample that is enriched for actives. Values without a mark were called inactive. Cut-off read from the data, not from the text of the source: active = inhibition above about 25% (passing the limit was not always enough); inactive = the rest.

These molecules were tested on BasE (2,3-dihydroxybenzoate-AMP ligase), Acinetobacter baumannii ATCC 17978 (assay: BasE siderophore enzyme inhibitors, primary screen, biochemical, Acinetobacter baumannii ATCC 17978, fluorescence polarization (AID 485350;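 note: 0% = negative plate control signal and 100% = positive plate control signal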)). Settings: purified BasE, fluorescence polarization binding displacement; stronger effect = higher value; concentration not given here.
For `S=C(Nc1cccnc1)Nc1ccccc1N1CCCCC1`, the inhibition was 3.7%.
For `Cc1ccc(N=C2C(=O)N(CN3CCCC(C)C3)c3ccccc32)cc1` (stereo not drawn), the inhibition was 0.38%.
Work on `O=C(CSc1cccc[n+]1[O-])c1cc2c3c(c1)CC(=O)N3CCC2` yielded an inhibition of 1.79%.
`Cc1ccc(NC(=O)CCn2c(=O)sc3ccccc32)cc1C` was tested, and the inhibition was 2.16%.
With `COc1ccc(CC(=O)N/N=C2/CC(=O)CC(C)(C)C2)cc1` the inhibition was -0.19%.
`COC(=O)Cc1c(C)n[nH]c1C` was tested, and the inhibition was 1.01%.
Molecule `CSc1nnc(C)n1Cc1ccccc1` has an inhibition of -0.73%.
`Cc1nn2cnnc2c(C)c1CCC(=O)NCCCc1ccccc1` gave an inhibition of -4.03%.
Molecule `CCCCN(C)S(=O)(=O)c1ccc2c(c1)CCN2C(=O)CCC(=O)O` has an inhibition of 1.97%.
`Cc1ccc(/C=C/C(=O)OCC(=O)c2cc(C)c(C)cc2C)o1` gave an inhibition of 1.01%.
For `CC(=O)NCc1ccc(-c2csc(CC(=O)Nc3ccc(C)cc3C)n2)o1`, the inhibition was 0.82%.
With `CCN(CC)Cc1cc(C(=O)O)co1` the inhibition was -4.35%.
`CCN=c1sc(C(=O)Nc2ccccc2)c(C)n1CC` gave an inhibition of -0.02%.
Molecule `C(=C\c1ccccc1)/CNCCCN1CCOCC1` has an inhibition of 0.89%.
`COC(=O)C(NC(=O)c1ccc(Cl)cc1)C(F)(F)F` (stereo not drawn) gave an inhibition of 7.11%.
Work on `Cc1cc2nc(N(C)C)c3ccccc3n2n1` yielded an inhibition of 2.28%.
`CC(C)[C@H](NC(=O)C1CCCCC1)c1nc2ccccc2[nH]1` was tested, and the inhibition was -0.24%.
With `CCN(CC)CC(O)Cn1c(=O)n(CC(O)CN(CC)CC)c(=O)n(CC(O)CN(CC)CC)c1=O` (stereo not drawn) the inhibition was -0.02%.
In the case of `S=c1[nH]nc(-c2ccncc2)n1/N=C/c1cccnc1`, the inhibition was -0.5% and 1.06%.
For `CCOC(=O)C1=C(CN2CCn3cccc3C2C)NC(=O)NC1c1ccc(Cl)cc1` (stereo not drawn), the inhibition was -0.37%.
Molecule `Cc1ccc(S(=O)(=O)Nc2nc(O)c(C3=c4ccccc4=NC3=O)s2)cc1` has an inhibition of 2.18%.
Molecule `CC12CCC(=O)N1C(C(=O)OCc1cc(=O)n3cc(Br)ccc3n1)CS2` (stereo not drawn) has an inhibition of 3.92%.
Molecule `O=S(=O)(NCc1ccc2c(c1)OCO2)c1cccc2nsnc12` has an inhibition of 0.67%.
Molecule `Cc1cc(C)n(-c2ccc(C(=O)OCC(=O)C(C)(C)C)cc2)n1` has an inhibition of -0.47%.
For `CN(C)CCN=c1cc(-c2ccccc2)oc2ccc(Cl)cc12`, the inhibition was -2.16%.
`CCOc1cc(C(=O)CCC(=O)O)ccc1O` was tested, and the inhibition was 0.21%.
In the case of `Cc1cc(C)nc(SCC(=O)OCC(=O)N2CCc3ccccc32)n1`, the inhibition was -2.45%.
`O=C(Nc1ccccc1)Nc1ccc(Cl)c(Cl)c1` was tested, and the inhibition was 2.62%.
Molecule `Cc1cccc(NC(=O)NCC(=O)NC2CC2)c1` has an inhibition of -0.65%.
`O=c1c(OCCc2ccccc2)c(-c2ccco2)oc2ccccc12` gave an inhibition of 5.62%.
With `CC(C(=O)N1CCCc2ccccc21)n1nc(-c2cccs2)oc1=O` (stereo not drawn) the inhibition was -0.37%.
`CC(Sc1nnc(N)s1)C(=O)NCCC1=CCCCC1` (stereo not drawn) was tested, and the inhibition was 2.13%.
Molecule `Cc1ccc(N2C(=O)CCC(C(=O)OCc3nnc(-c4ccccc4)o3)C2c2cccs2)cc1` (stereo not drawn) has an inhibition of 1.51%.
For `CC1CN(C(=O)CSc2nc3scc(-c4ccccc4)c3c(=O)n2N)CC(C)O1` (stereo not drawn), the inhibition was 1.03%.
`Cc1cc(C(=O)OCc2cc(=O)oc3cc4c(cc23)CCC4)c(C)o1` was tested, and the inhibition was -0.6%.
`CCOCCCNc1nc2ccccc2nc1NS(=O)(=O)c1cccc2nsnc12` gave an inhibition of 0.69%.
Molecule `CCCCNc1ncc2c(n1)c(=O)c(C#N)c1[nH]c3ccccc3c(=O)n12` has an inhibition of -8.32%.
`COCCn1c(C)cc(C(=O)CSc2nc(C)c(C)n2C2CCCCC2)c1C` gave an inhibition of -0.27%.
`Cc1cc(-c2nn(C)c(=O)c3ccccc23)cc(C)c1OC(=O)Nc1ccc(Cl)cc1` was tested, and the inhibition was 1.43%.
In the case of `Cc1csc(NC(=O)C2CCC(CNS(=O)(=O)c3cccc4nsnc34)CC2)n1` (stereo not drawn), the inhibition was 28.5% (active).
Molecule `COC(=O)c1ccc(/C=N/O)cc1` has an inhibition of 1.3%.
In the case of `C=CCn1c(COc2ccccc2F)nnc1SC(C)C(=O)NC(N)=O` (stereo not drawn), the inhibition was 0.29%.
With `O=C(OCCN1CCCCC1)c1ccc(F)cc1` the inhibition was -3.82%.
